CCHF vOTU inh: CCHFV vOTU protease inhibitors, primary screen, biochemical, Pep-AMC substrate, fluorescence; inhibition, % at 11.5 µM; AID 651958, 2012; hit rate 0.55% among 370,000; Crimean-Congo hemorrhagic fever virus L polyprotein viral ovarian tumor (vOTU) protease …; in the data active = inhibition above about 30%; note: 0% = vehicle wells with enzyme and 100% = no enzyme wells
Rv3671c protease: Rv3671c serine protease inhibitors, primary screen, biochemical, fluorescence polarization, M. tuberculosis H37Rv | P9WHR9 | hit rate 0.048% among 320,000 | inhibition, % at 5.96 µM; in the data active = inhibition above about 38%;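 note: extracellular domain of Rv3671c used as enzyme; 0% = enzyme with DMSO and 100% = no enzyme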
Mtb bLac sens: beta-lactam sensitization of Mtb H37Rv, H37Rv. AID 434955, 2010. hit rate 0.27% among 330,000. M. tuberculosis H37Rv growth with meropenem, percent inhibition. inhibition, % at 25 µM; call rule not given here;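 note: growth measured after seven days incubation then overnight dye step; 0% = bacteria only wells and 100% = bacteria with antibiotic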
RecA intein inh: Mtb RecA intein splicing inhibitors, primary screen, biochemical, fluorescence, HTS; Protein RecA (Mycobacterium tuberculosis (strain ATCC 25618 / H37Rv)), P9WHJ3; cell-free RecA intein splicing; inhibition, % (no concentration beside the values); hit rate 0.75% among 290,000; AID 2221, 2009; in the data active = inhibition above about 30%;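 note: 0% = vehicle wells and 100% = reference inhibitor control wells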
Mtb UGM inh: M. tuberculosis UGM enzyme inhibitors, primary screen, biochemical, fluorescence polarization, single point; purified UGM, fluorescence polarization probe displacement; inhibition, % at 10 µM; UDP-galactopyranose mutase (Mycobacterium tuberculosis (strain ATCC 25618 / H37Rv)), …; hit rate 0.06% among 320,000; AID 504406, 2011; in the data active = inhibition above about 10%, passing the limit was not always enough
Target sequence (P9WIQ1 whole entry, looked up): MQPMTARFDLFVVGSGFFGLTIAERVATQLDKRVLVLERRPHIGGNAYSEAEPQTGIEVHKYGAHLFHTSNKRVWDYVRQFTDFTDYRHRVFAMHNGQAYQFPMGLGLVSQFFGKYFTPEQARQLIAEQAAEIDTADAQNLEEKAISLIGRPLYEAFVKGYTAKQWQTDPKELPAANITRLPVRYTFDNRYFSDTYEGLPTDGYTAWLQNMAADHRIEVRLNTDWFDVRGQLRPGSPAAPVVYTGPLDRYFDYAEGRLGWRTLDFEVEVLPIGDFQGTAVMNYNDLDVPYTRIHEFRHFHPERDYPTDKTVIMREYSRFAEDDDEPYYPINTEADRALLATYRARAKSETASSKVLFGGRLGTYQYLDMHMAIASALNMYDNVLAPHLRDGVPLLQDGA
Active calls of the source: *; i = inactive; ? = inconclusive; . = no result shown. Most compounds without a hit are left out; they make up all but 1.2% or so of the library.

SMILES	CCHF vOTU inh	Rv3671c protease	Mtb bLac sens	RecA intein inh	Mtb UGM inh
COc1ccccc1Oc1cc(C#N)c(C#N)cc1-n1nnc2ccccc21	9	4	11	42*	-1
CN1/C(=C\C=O)C(C)(C)c2ccccc21	15	-21	0	0	-2
COC(=O)c1ccc(NC2=C(Cl)C(=O)OC2OC(=O)c2ccccc2)cc1 (stereo unspecified)	2	-9	76	30*	3
O=C(C[n+]1ccccc1)N/N=C/c1ccccc1[N+](=O)[O-]	12	1	2	-1	-1
N#C/C(=C\c1cccc(NC(=O)c2ccccc2Cl)c1)C(=O)NCCc1ccccc1	-8	-17	-2	36*	-2
O=C(CN(CCc1ccccc1)S(=O)(=O)c1ccc(F)cc1)N1CCOCC1	-1	.	.	.	.
CCC(C)Nc1nc(Cl)nc(N(C#N)CN2C(=O)c3ccccc3S2(=O)=O)n1 (stereo unspecified)	3	1	2	37*	0
O=C(N/N=C/c1ccco1)/C(=C/c1cccc([N+](=O)[O-])c1)NC(=O)c1ccccc1	-4	-6	4	10	2
COC(=O)CC1=NN(c2ccc(OC)cc2)C(=O)C1	-2	-56	1	72*	3
O=C(Nc1ccc(F)cc1)c1nc(S(=O)(=O)Cc2ccccc2)ncc1Cl	11	-10	54	1	-3
O=[N+]([O-])c1ccc(-c2ccc(/C=N/Nc3nc(NCc4ccccc4)nc(N4CCOCC4)n3)o2)cc1	23	6	94	-15	-8
CC1=NN(c2cccc([N+](=O)[O-])c2)C(=O)C1	13	-23	0	84*	0
Cc1cccc(CN2CCN(C(=O)CCl)CC2)c1	-9	-15	98	33*	-3
Nc1ccc(Oc2ncccn2)cc1	20	-4	4	51*	-3
COC(=O)C1CN(Cc2ccc(F)cc2)CCS(=O)(=O)N1Cc1cn(Cc2ccc(Cl)cc2)nn1 (stereo unspecified)	4	.	.	.	.
O=C(NN=Cc1ccccc1C(F)(F)F)c1cc(-c2ccc(Cl)cc2)n[nH]1	9	.	.	.	.
CN(Cc1ccccc1)S(=O)(=O)c1cccc(C(=O)OCC2CCCCC2)c1	9	.	.	.	.
CC1=C/C(=C\C=C(C#N)C#N)N(C)c2ccccc21	5	-223	-1	.	1
COc1ccc(CN(C(=O)CSc2nnc(-c3ccccc3C)o2)c2ccc(F)cc2)cc1	11	-11	54	40*	2
CCCc1[nH]nc2c1C(c1ccc(OC(=O)N3CCOCC3)c(OC)c1)C(C#N)=C(N)O2 (stereo unspecified)	-6	8	3	42*	-1
CC1=Nc2ccccc2/C1=C\c1nc(-c2ccc(C(F)(F)F)cc2)oc1O	-11	5	99	-2	12*
O=C(NC1CCCCN(Cc2cccc(Cl)c2)C1=O)c1ccc(-c2ccccc2)cc1 (stereo unspecified)	4	.	.	.	.
COc1cc2c(cc1NC(=O)CSc1nnc(-c3ccccc3F)n1-c1ccc(C)cc1)oc1ccccc12	12	.	.	.	.
CC(N)c1csc(Nc2ccc(C(=O)c3ccccc3)cc2)n1 (stereo unspecified)	27	.	.	.	.
CN(C)c1ccc(Cc2cc3c(O)ccc(O)c3cc(Cc3ccc(N(C)C)cc3)c2=O)cc1	34*	.	.	.	.
SMILES	CCHF vOTU inh	Rv3671c protease	Mtb bLac sens	RecA intein inh	Mtb UGM inh
Cc1ccc(Cn2nnc3c2-c2ccccc2S(=O)(=O)N(C2CC2)C3)cc1	-3	.	.	.	.
CC(=O)OCCn1c2nc(=O)[nH]c(=O)c-2nc2cc(C)c(C)cc21	14	.	8	i	108*
COC(=O)C[C@H]1CC[C@@H]2[C@@H](COc3ccc(NC(=O)Nc4ccccc4OC)cc3C(=O)N2C)O1	2	.	.	.	.
O=C(CCl)N1N=C(c2ccco2)CC1c1ccco1 (stereo unspecified)	10	2	99	54*	3
C/C(=N/NC(=O)c1ccncc1)c1cc2ccc(O)cc2oc1=O	-298	9	99	.	42*
CC(C)(C)c1cc[n+](-c2[nH]c(=O)sc2/C=N/NC([S-])=Nc2ccccc2)cc1	8	9	2	-6	18*
O=C(NCc1ccc(F)cc1)c1cccc2c1C(=O)c1ccc(N3CCC(Cc4ccccc4)CC3)cc1S2(=O)=O	19	-23	6	.	33*
COc1ccc(N=Nc2nc3cc(Br)c(Br)cc3n2C)c(OC)c1	6	16	68	.	34*
Cc1c(N=C2N=C(NC(=O)c3ccc(F)cc3)c3ccccc32)c(=O)n(-c2ccccc2)n1C	-10	-1	-2	.	18*
O=c1oc(-c2ccccc2)cc(Cl)c1Cl	0	-12	87	47*	0
N#Cc1ncc(-c2ccc3c(c2)OCCOCCOCCOCCOCCO3)nc1C#N	-16	-3	100	44*	1
O=C(COC(=O)c1ccc2c(c1[N+](=O)[O-])C(=O)c1ccccc1C2=O)NC1CC1	11	-3	3	71*	0
Oc1cccc(N2CCN(c3cccc(O)c3)CC2)c1	2	.	.	.	.
Cc1cc(C(=O)O[C@H]2CCC[C@@]3(C(=O)N(Cc4ccccc4)c4ccccc43)[C@H]2NC(=O)CCc2ccccc2)no1	1	.	.	.	.
CCN(CC)S(=O)(=O)c1ccc2c(c1)c(=O)c(C(=O)NCc1ccco1)cn2C	4	-3	2	-2	12*
COc1ccc(CCNC(=O)Nc2ccc3c(c2)[C@]2(CC(=O)N(CC(C)C)C2c2ccccc2)C(=O)N3C)cc1OC (stereo partly specified)	12	.	.	.	.
O=C(NCc1cccnc1)/C(=C/c1ccc(-c2ccc(Cl)cc2)o1)S(=O)(=O)c1ccccc1	-8	-15	99	35*	2
CC1(C)N=C(SCC(=O)Nc2ccc(Cl)cc2Cl)C(c2ccccc2)=N1	3	-4	0	32*	3
COc1ccc(Cn2c(O)c(C=Nc3ccccc3C(=O)O)c3ccccc3c2=O)cc1	-7	11	-5	11	-1
CC(=O)N1CCc2c1cccc2S(=O)(=O)NC(CC(C)C)C(=O)Nc1ccc(Cl)c(Cl)c1 (stereo unspecified)	-2	.	.	.	.
CCN1C(=O)/C(=C/C=C2/SCCN2C)SC1=S	9	-5	5	-1	3
COc1ccccc1NC1=C(Cl)C(=O)OC1OC(=O)c1ccco1 (stereo unspecified)	2	-11	-7	41*	6
COc1ccc(C(=O)N2CCCC(Nc3ccc(F)cc3)C2)cc1F (stereo unspecified)	-2	4	?	1	-1
Cc1nccn1-c1c([N+](=O)[O-])c(=O)n(C)c2ccccc12	-14	8	5	45*	2

Assay outcomes as filed in PubChem.
